Results on 65 molecules are retold here after PubChem BioAssay AID540303 (National Center for Advancing Translational Sciences (NCATS), 2011).

Out of some 330,000 compounds screened, about 1,000 (0.3%) were called active. Entries that show only a call come without a potency. Not shown: some 3% with an inconclusive outcome. The sample holds actives, similar compounds and a random draw of the others, so the mix is not that of the screen. The call rests on the fitted dose curve; in most records, active means well fitted inhibition curve with a large enough effect; inconclusive means small, poorly fitted or top-dose-only effect; inactive means no such curve, though single readings can be large or run the other way; tested in mouse RAW 264.7 cells.
Potency means the concentration at half of the fitted maximal effect.

The nature of the experiment: qHTS for Inhibitors of Cell Surface uPA Generation. Further: nearly all actives have a fitted effect of over 55% in size. Particulars: cell surface uPA generation assay; series mostly up to 38.3 µM. The method, boiled down: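 RAW 264.7 cells, 4000/well, given compound (1:5 dilutions, up to 38.3 uM final) and incubated 24 h at 37 C. Blocked uPA-dependent LF entry keeps ATP high; ATPlite luminescence read, 5 s exposure.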
Consider `COc1ccc(C2NCCCC2c2ccccc2)cc1` (stereo not given), for which the Potency result was “inactive”.

Take `CC(C)Cn1cnc2c(SCc3ccc(Cl)cc3)nc(N)nc21`: the Potency result is “inactive”.

`COc1cc(CN2CCC(C(N)=O)CC2)ccc1OCc1ccccc1`: the Potency result is “inactive”.

In the case of `COc1ccc(-c2ccc3c(c2)C2CC3CCN2CCC#N)cc1` (stereo not given), the Potency entry was “inactive”.

Turning to `CC1(C)CC(N2CCN(C(c3ccccc3)c3ccccc3)CC2)=CC(=[N+]2CCCCC2)C1`, the Potency was 1.12 µM (active).

Take `CC(CNC(=O)Cn1cnc2c(OCc3ccccc3)ncnc21)c1ccccc1` (stereo not given): the Potency entry was “inactive”.

Take `Cn1cc(C2OC(=O)c3ccccc32)c2ccccc21` (stereo not given): the Potency result is “inactive”.

As for `OCC(O)C1OCOC(C(O)CO)C1O` (stereo not given), the Potency result is “inactive”.

As for `COC(=O)Cc1nc2c(N)nc(N)nc2[nH]c1=O`, the Potency entry was “inactive”.

Take `CC(NC(=O)c1ccccc1)C(=O)Nc1ccccc1` (stereo not given): the Potency entry was “inactive”.

With `CC(=O)OC1CCC2(C)C(=CCC3C4CC(=O)N(O)C(=O)C4(C)CCC32)C1` (stereo not given), the Potency entry is “inactive”.

As for `COc1ccc(-c2ccc3c(c2)[C@@H]2C[C@H](N(C)S(=O)(=O)c4ccccc4)[C@H]([C@H](C)O)C(=O)N2CC3)cc1`, the Potency entry is “inactive”.

With `COc1cc(/C=C/c2ccc(/C=C/c3cc(OC)c(OC)c(OC)c3)cc2)cc(OC)c1OC`, the Potency result was “inactive”.

As to `Cc1cc(C)c(C=NNc2nc3c([nH]2)c(=O)n(C)c(=O)n3C)c(C)c1`, the Potency result was “inactive”.

Consider `Cc1ccc(-c2cn3cc([N+](=O)[O-])ccc3n2)cc1`, for which the Potency result was “inactive”.

Turning to `C[C@H](NC(=O)[C@@H]1Cc2ccccc2CN1C(=O)OC(C)(C)C)C(=O)NC1CCCC1`, the Potency entry was “inactive”.

On to `COc1ccc(-c2cn3ccc(C)cc3n2)cc1`, for which the Potency is 1 µM (active).

Consider `Oc1c(CN2CCCC2)cc(COCc2ccccc2)c2cccnc12`, for which the Potency was 4.47 µM (active).

Consider `C=CCCC(=O)N1C[C@H]2CON(C)[C@H]2C[C@H]1c1cccc(Nc2ccccc2)c1`, for which the Potency result is “inactive”.

On to `CN(C(=O)CSc1nncc2ccccc12)C1CCCCC1`, for which the Potency entry was “inactive”.

With `O=C(Cn1cnc2c(OCc3ccccc3)ncnc21)NCc1nc2ccccc2[nH]1`, the Potency result is “inactive”.

Regarding `CCCNC(=O)c1onc(CSc2ccc(F)cc2)c1C(=O)NC(C)C`, the Potency result was “inactive”.

For `O=C(Nc1ccccc1)Oc1cccc2cccnc12`, the Potency entry is “inactive”.

Take `COC(=O)c1c(CCl)noc1C(=O)NC(C)C`: the Potency was 10 µM (active).

In the case of `O=C(Cc1ccc([N+](=O)[O-])cc1)NCCc1ccc2c(c1)OCO2`, the Potency result was “inactive”.

For the molecule `CC(=O)Nc1ccc(C(=O)Nc2cc(S(=O)(=O)N3CCOCC3)ccc2N2CCOCC2)cc1`, the Potency result was “inactive”.

Take `CC(Nc1ccc([N+](=O)[O-])cc1[N+](=O)[O-])c1ccccc1` (stereo not given): the Potency result was “inactive”.

As for `COc1cccc2c1C(=O)c1c(O)c3c(c(O)c1C2=O)CC(O)(C(C)=NNC(=O)c1ccc(Cl)c(Cl)c1)CC3OC1CC(N)C(O)C(C)O1` (stereo not given), the Potency result is “inactive”.

In the case of `CC(C)=CCc1ccc(O)c(=O)cc1C(C)C`, the Potency result is “inactive”.

For `CC(C)OC(=O)c1ccc(NCc2cc(O)ccc2O)cc1Cl`, the Potency entry is “inactive”.

As for `O=S(=O)(Cc1ccc(Cl)cc1Cl)c1ccc(Cl)cc1`, the Potency entry was “inactive”.

Regarding `Cc1c[n+]([O-])ccc1[N+](=O)[O-]`, the Potency entry was “inactive”.

Turning to `CCOc1cccc(SCc2noc(C(=O)NC(C)C)c2C(=O)O)c1`, the Potency result is “inactive”.

As for `NN=C(NN=Cc1ccccc1)c1ccccc1`, the Potency entry is “inactive”.

As for `O=C(N/N=C/c1cccc(O)c1)c1cc2c(ccc3ccccc32)o1`, the Potency entry was “inactive”.

`COc1ccc(OC)c(/C=C/C(=O)OCC(=O)Nc2ccc3c(c2)OCCO3)c1`: the Potency entry is “inactive”.

`O=C(/C=C\c1ccc2c(c1)OCO2)NC1(C(=O)Nc2ccc3c(c2)OCCO3)CCCCC1`: the Potency result was “inactive”.

`C=CCOC(=O)N1CCC2CC1c1cc(-c3ccc(OC)cc3)ccc12` (stereo not given): the Potency result was “inactive”.

As for `O=C(Cc1ccc(Cl)cc1)NC1CCS(=O)(=O)C1` (stereo not given), the Potency result was “inactive”.

For `O=c1c2ccccc2ncn1CCc1ccncc1`, the Potency entry was “inactive”.

As for `COc1ccc2c(c1)C(=O)CC(c1ccccc1)O2` (stereo not given), the Potency result is “inactive”.

Take `COc1ccc(C(=O)NC2=NCCS2)c(OC)c1`: the Potency result was “inactive”.

On to `O=C(NN=CC=Cc1ccccc1)C(O)C(O)C(=O)NN=CC=Cc1ccccc1` (stereo not given), for which the Potency result is “inactive”.

In the case of `CCc1nc(Nc2ccc(NC(C)=O)cc2)c2oc3ccccc3c2n1`, the Potency entry is “inactive”.

Consider `COc1cccc(CNC(=O)c2nnn(CC(=O)Nc3cc(C)ccc3C)c2N)c1`, for which the Potency result is “inactive”.

In the case of `CCCN(CCC)S(=O)(=O)c1cc2c(cc1Br)CCN2C(=O)CC`, the Potency result was “inactive”.

In the case of `N/C(=N\OC(=O)c1ccc([N+](=O)[O-])cc1)c1ccccn1`, the Potency entry was “inactive”.

On to `Clc1ccc(-c2cc(-c3ccccn3)on2)c(Cl)c1`, for which the Potency was 0.891 µM (active).

For `Nc1ncnc2c1cnn2C1CC(O)C(CO)O1` (stereo not given), the Potency entry is “inactive”.

On to `C/C(=N\Nc1ccc(Cl)nn1)c1ccccc1O`, for which the Potency result was “inactive”.

In the case of `CCCOc1ccc(Cn2ccnc2)cc1[N+](=O)[O-]`, the Potency entry was “inactive”.

`O=C1/C(=C\c2ccc(O)cc2)CCC1CNc1ccc(Cl)cc1` (stereo not given): the Potency entry is “inactive”.

Turning to `Cc1cccc(N2C(=O)c3cccnc3C2=O)c1`, the Potency entry was “inactive”.

For `O=C(Nc1ncccc1O)c1ccc(S(=O)(=O)N2CCCC2)cc1`, the Potency is 7.94 µM (active).

In the case of `COc1ccc(C(=O)Nc2nncs2)c(OC)c1`, the Potency is 11.2 µM (active).

`CC(=O)c1cccc(-c2ccc(CN3C(CC(C)C)C(=O)N(Cc4cn(CC5CCCCC5)nn4)CCS3(=O)=O)cc2)c1` (stereo not given): the Potency entry is “inactive”.

With `Cc1ccc(OCCNC(=O)c2cccc(S(=O)(=O)N3CCN(Cc4ccccc4)CC3)c2)cc1`, the Potency result was “inactive”.

Take `Nc1ccc2[nH]c(=S)sc2c1`: the Potency result is “inactive”.

With `Cc1ccc(C(=O)O/N=C(\N)c2ccccn2)cc1Cl`, the Potency was 8.91 µM (active).

In the case of `COc1ccc(-c2ccc(OC(=O)NC3CCS(=O)(=O)C3)cc2)cc1` (stereo not given), the Potency was 10 µM (active).

For `CNN/C(N=Cc1ccc([N+](=O)[O-])s1)=N\S(=O)(=O)c1cc(C)c(Cl)cc1SCc1ccccc1`, the Potency result was “inactive”.

Consider `C=CCNc1cnn(-c2ccc(C)cc2)c(=O)c1Cl`, for which the Potency entry was “inactive”.

Regarding `COc1cc(/C=C2\Oc3ccc(C#Cc4ccc(O)cc4)cc3C2=O)cc(OC)c1`, the Potency is 4.47 µM (active).

Turning to `CC(C)(C)OC(=O)NNc1c2ccccc2nc2ccccc12`, the Potency result is “inactive”.

For the molecule `Oc1cccc(/C=N/Nc2ccc(Cl)nn2)c1O`, the Potency was 2.82 µM (active).
